Bioassay records deposited in PubChem by The Scripps Research Institute Molecular Screening Center.
MOR-DOR inv ag = mu-delta opioid heterodimer inverse agonism | P35372+P41143 | cell-based MOR-DOR heterodimer luminescence | inhibition, % at 9.3 µM | 340,000 compounds, 0.21% hits | AID 504357; in the data active means inhibition above about 22%, passing the limit was not always enough;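 further: 0% = cells with DMSO and 100% = wells without cells with DMSO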
HTR2A ag = agonists of mouse serotonin 5-HT2A receptor (HTR2A); CHO-K1 mHTR2A beta-arrestin complementation, luminescence; percent of 30 µM serotonin response; P35363; AID 624169; 360,000 compounds, 0.66% hits; activation, % at 7.6 µM;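 active means activation above a run cutoff, the mean activation of all tested compounds plus 3 SD, cut at about 14% in these data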;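 further: 0% = plate median of compound wells and 100% = 30 µM serotonin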
Target sequence (P35363 whole entry, looked up): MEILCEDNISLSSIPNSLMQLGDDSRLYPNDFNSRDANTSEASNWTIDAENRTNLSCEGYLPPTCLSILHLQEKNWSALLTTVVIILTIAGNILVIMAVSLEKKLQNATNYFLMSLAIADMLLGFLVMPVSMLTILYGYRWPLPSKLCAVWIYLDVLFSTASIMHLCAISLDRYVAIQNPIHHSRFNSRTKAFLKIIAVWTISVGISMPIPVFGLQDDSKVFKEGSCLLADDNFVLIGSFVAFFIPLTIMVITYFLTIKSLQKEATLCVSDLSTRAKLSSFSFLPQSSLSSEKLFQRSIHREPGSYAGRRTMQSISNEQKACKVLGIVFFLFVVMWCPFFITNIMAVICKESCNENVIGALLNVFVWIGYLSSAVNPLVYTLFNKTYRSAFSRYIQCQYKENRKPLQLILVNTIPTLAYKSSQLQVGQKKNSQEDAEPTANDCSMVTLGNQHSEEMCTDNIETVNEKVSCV
HTR5A ag ctr = HTR5A agonism, opioid heterodimer counter-screen. P47898. HTR5A agonist assay, luminescence, cell-based. activation, % at 9.3 µM. 340,000 compounds, 0.61% hits. AID 504692; in the data active means activation mostly above about 9.5%, no sharp cut-off; inactive means mostly below about 7.6%;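 further: 0% = cells with vehicle only and 100% = reference agonist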
HTR5A inv ctr = inverse agonist of human HTR5A in OPRM1-OPRD1 counter-screen. HTR5A cell line, luminescence, inverse agonism. inhibition, % at 9.3 µM. 340,000 compounds, 0.083% hits; in the data active means inhibition mostly above about 23%, no sharp cut-off; inactive means mostly below about 18%;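 further: 0% = cells with DMSO and 100% = no-cell wells with DMSO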
MOR-DOR ag = agonists of human mu-delta opioid receptor heterodimerization; P35372+P41143; cells, OPRM1-OPRD1 heterodimerization, luminescence; activation, % at 9.3 µM; 340,000 compounds, 0.3% hits; AID 504326; in the data active means activation above about 18%;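 further: 0% = vehicle-treated cells and 100% = reference agonist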
HGIII-sPLA2 inh = Blocks human group III sPLA2 activity. Q9NZ20. QFRET BODIPY PC-A2 liposome hydrolysis, fluorescence. inhibition, % at 12.2 µM. 370,000 compounds, 0.56% hits. AID 743126;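 active means inhibition above mean plus 3 SD of compounds lying within the high and low control bounds, cut at about 19% in these data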;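 further: 0% = median of test compound wells and 100% = no enzyme DMSO wells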
* hit, by the source's call; i = inactive; x = no result given. This is a sample that favours compounds with a hit; in the whole collection about 2.2% have one here.

SMILES | MOR-DOR inv ag | HTR2A ag | HTR5A ag ctr | HTR5A inv ctr | MOR-DOR ag | HGIII-sPLA2 inh
Cc1ccc(C(=O)N/N=C/c2cc(Br)ccc2O)cn1 | -4.6 | -3.2 | 10.3* | -38.2 | 1.0 | -0.6
COC(=O)C1=C(C)N(c2ccc(C)c(C)c2)/C(=C/c2ccco2)C1=O | 20.8 | 18.3* | 1.9 | -9.1 | -3.3 | x
COc1ccccc1CCn1cnc(-c2ccc(OC)c(OC)c2)c1CC(C)C | x | x | x | x | x | 9.3
COc1ccc(C(=O)N/N=C\c2ccc(OC)c(COc3ccccc3Br)c2)c(OC)c1 | -21.0 | 4.0 | 10.3* | -20.0 | 3.0 | -3.1
c1ccc(CN2CCN(c3ncnc4c3[nH]c3ccccc34)CC2)cc1 | -29.7 | 23.8* | 0.7 | 15.2 | 5.0 | -14.1
COC(=O)[C@]12C[C@H](CC(=O)NCc3cccc4ccccc34)C(=O)N(CCC3=CCCCC3)C1=C[C@H](C1CCCC1)O[C@@H]2C | x | x | x | x | x | -18.3
CCN1CCc2nc(N)sc2C1 | 7.7 | 6.7 | 3.1 | 29.9 | -1.6 | 5.1
COC(=O)C1CN(Cc2ccccc2)CCS(=O)(=O)N1Cc1ccc(Cl)cc1 (stereo unspecified) | x | x | x | x | x | -0.4
CC(C)C(C(=O)OCC(=O)c1cccc([N+](=O)[O-])c1)N1C(=O)[C@@H]2[C@H]3CC[C@H](C3)[C@@H]2C1=O (stereo partly specified) | 16.6 | -1.3 | 3.7 | -9.4 | -3.1 | 6.3
COc1ccc(-c2ccc(SCC(=O)N3CCCC3)nn2)cc1OC | -0.3 | -2.9 | 10.5* | -20.3 | 0.1 | 2.2
CC(C)c1[nH]nc2c1C(c1ccc3c(c1)OCO3)NC2=O (stereo unspecified) | x | x | x | x | x | 4.6
CSc1nnc(-c2ccc(NC(N)=S)cc2)o1 | 9.7 | -0.2 | 1.9 | 13.0 | -1.9 | 8.0
Cn1cnc(S(=O)(=O)N2CCN(c3cccc(C(F)(F)F)c3)CC2)c1 | 4.3 | -4.7 | 0.6 | 24.3 | -0.8 | 0.8
COCCN=c1scc(-c2cccs2)n1/N=C/c1ccc(O)c(O)c1O | -61.1 | 1.8 | 7.3 | -2.6 | 12.2 | 41.5*
COc1cc(/C=N/NC(=O)c2ccc(COc3cc(C)ccc3C(C)C)cc2)cc(OC)c1O | -23.8 | -3.0 | -0.2 | 6.3 | 4.6 | -4.3
Nc1sc2c(c1C(=O)NC1CCS(=O)(=O)C1)CCCC2 (stereo unspecified) | -19.0 | 22.4* | 13.4 | -39.3 | 3.2 | -9.2
COC(=O)[C@]12C[C@H](CC(=O)N3CCOCC3)C(=O)N(Cc3cccc4ccccc34)C1=C[C@H](C1CCCC1)O[C@@H]2C | x | x | x | x | x | -11.2
COc1ccc(N(C(=O)CCl)C(C(=O)NC2CCCCC2)c2cccnc2)cc1 (stereo unspecified) | 2.5 | 4.1 | 4.4 | -11.8 | -0.4 | -23.1
COC(=O)C1=C(C)NC(=O)/C1=C\c1ccco1 | 8.4 | 11.1 | 11.2* | -32.7 | -1.6 | 0.3
CCSC1=NCCN1C(=O)c1ccc(S(=O)(=O)N(C)C)cc1 | -4.3 | 0.8 | -1.8 | 4.8 | 0.8 | -4.5
Cc1ccc(NC(=S)NNC(=O)Nc2ccccc2)cc1 | 33.7* | -10.5 | -11.4 | 29.4* | -5.8 | 0.8
O=C(N/C(=C/c1ccccc1Cl)C(=O)N1CCCC1)c1ccccc1 | -0.9 | 1.3 | 13.5* | 3.4 | 0.2 | 9.1
CS(=O)(=O)c1ccc(C(=O)OCc2nnc(-c3ccc(Cl)cc3)o2)cc1[N+](=O)[O-] | -15.5 | -0.5 | 10.4* | -28.8 | 3.2 | x
O=C(NCc1ccccc1Cl)c1cnn2cccnc12 | 15.0 | -4.9 | -5.1 | 12.8 | -3.6 | 3.5
Cc1cc(C(=O)NNC(=O)c2ccc(Cl)cc2)c2ccccc2n1 | 5.2 | 7.6 | -3.5 | 8.6 | -1.2 | -4.9
SMILES | MOR-DOR inv ag | HTR2A ag | HTR5A ag ctr | HTR5A inv ctr | MOR-DOR ag | HGIII-sPLA2 inh
C=CCNC(=S)NNC(=O)COc1ccc2cc(Br)ccc2c1 | 14.3 | 15.8* | -4.6 | 7.9 | -2.6 | -2.7
O=C(NC(=S)Nc1ccc(O)cc1)c1ccccc1Cl | 9.4 | -1.6 | -3.1 | 1.7 | -1.9 | 1.8
COc1ccc(/C=C2/SC(=S)N(CCC(=O)N3CCN(C)CC3)C2=O)cc1 | -22.1 | -7.2 | 13.6* | -19.9 | 3.1 | -9.4
Cn1c(=O)c([N+](=O)[O-])c(Cl)c2ccccc21 | 37.5* | -9.0 | -4.9 | 13.4 | -7.7 | -4.9
CCn1c(SCC(=O)Nc2sccc2C(N)=O)nnc1C1CC1 | 4.2 | 2.4 | 12.8* | -31.5 | -1.0 | 0.7
O=C(O)c1ccccc1N=Nc1ccc(O)cc1 | 1.9 | 19.4* | -3.2 | 11.6 | -0.3 | 3.0
C=CCNC(=S)N1CCN(S(=O)(=O)c2ccc(C)cc2)CC1 | 4.1 | -0.3 | 12.4* | -11.2 | -0.8 | 6.8
O=C(NNC(=S)Nc1ccccc1)c1ccncc1 | 6.1 | 7.7 | -2.6 | 13.0 | -1.0 | 7.2
COc1ccc(C(C(=O)NC2CCCCC2)N(C(=O)CCl)c2cccc(Cl)c2)cc1 (stereo unspecified) | i | 9.6 | 86.4* | -107.4 | 94.0* | 13.5
Cc1nc2cc(C(F)(F)F)ccc2n1C1CCN(CC(=O)N2CCOCC2)CC1 | 8.7 | 0.4 | 9.0* | 0.2 | -1.6 | 7.9
Cc1ccc2nc(C(=O)N3CCCC(Nc4ccc(F)cc4)C3)cn2c1 (stereo unspecified) | -3.8 | -1.3 | 0.5 | -0.9 | 0.7 | -2.9
O=C(c1cccc(C(F)(F)F)c1)C1CCCN(Cc2cccc(OCCO)c2)C1 (stereo unspecified) | -10.4 | -6.7 | 12.7* | -33.2 | 2.0 | -2.1
COc1ccc2c(c1)OC[C@H]1[C@H]2N2C(=O)c3ccccc3NC(=O)[C@@]2(C)[C@H]1c1ccccc1 | -0.3 | -3.5 | -4.6 | -33.2 | 0.1 | 38.6*
O=S1(=O)c2ccc(N3CCN(Cc4ccccc4F)CC3)cc2Oc2ccccc2CN1Cc1cn(Cc2cccc(C(F)(F)F)c2)nn1 | x | x | x | x | x | 0.4
Nc1[nH]c(C(=O)c2ccccc2)c(-c2ccc(Cl)cc2Cl)c1C(=O)NCCC1=CCCCC1 | x | x | x | x | x | 14.8
O=c1[nH]cnc2c1c(-c1ccccc1)cn2-c1cccc(Cl)c1 | -28.0 | 9.6 | 10.0* | -20.8 | 5.4 | -6.5
C[C@H](O)[C@@H]1C(=O)N2CCc3c([nH]c4cccc(-c5ccccc5)c34)[C@@H]2C[C@@H]1N(C)C(=O)c1ccco1 | x | x | x | x | x | -3.0
CCCC1CCC2(CC1)CCC2OC(=O)Nc1ccc2c(c1)OCO2 (stereo unspecified) | x | x | x | x | x | -8.1
CC(C)Oc1ccc(CNC(=O)Cn2ccc3cc(S(=O)(=O)N4CCCC4)ccc32)cc1 | 4.2 | -1.3 | 8.3* | -31.3 | -0.8 | 1.6
CS(=O)(=O)c1sc(C#N)c2c1C(=O)CC(c1ccccc1)C2 (stereo unspecified) | 35.5* | -9.7 | -6.8 | 13.7 | -7.0 | 8.5
CCOC(=O)N1CCN(C(c2cc3ccccc3o2)c2nnnn2C(C)(C)C)CC1 (stereo unspecified) | x | -1.1 | x | x | x | 5.2
CS(=O)(=O)NCCSc1cc(C(F)(F)F)nc2ccccc12 | 21.2 | 0.5 | 11.8* | 2.0 | -4.1 | 7.3
c1ccc(CNC2CCC23CCC(c2ccccc2)CC3)cc1 (stereo unspecified) | x | x | x | x | x | 5.5
CC(c1ccc(NC(=O)OC(C)(C)C)cc1)c1cn(C)c2ccccc12 (stereo unspecified) | x | x | x | x | x | -36.6
